Holding throughout (experiment): NCI-60 one-dose screen, 48 h (100 = growth as untreated, 0 = no growth, -100 = all killed)
One experiment has as its system SK-MEL-2 melanoma. To be noted: 10 µM unless noted.
For another experiment, the system named is EKVX NSCLC. To be noted: 10 µM unless noted.
Another experiment concerns SN12C renal. The settings on record: 10 µM unless noted.
The next experiment concerns UO-31 renal. The settings on record: 10 µM unless noted.
The subject of a further experiment is ACHN renal. The settings on record: 10 µM unless noted.
A further experiment deals with CAKI-1 renal. To be noted: 10 µM.
In a further experiment the test system is A498 renal. To be noted: 10 µM unless noted.
In the next experiment the test system is CCRF-CEM leukemia. The settings on record: 10 µM unless noted.
The subject of the next experiment is MOLT-4 leukemia. To be noted: 10 µM unless noted.
In the next experiment the test system is SR leukemia. The settings on record: 10 µM unless noted.
In a further experiment the test system is RPMI-8226 leukemia. To be noted: 10 µM unless noted.
The test system of another experiment is OVCAR-8 ovarian. The settings on record: 10 µM unless noted.
The subject of the next experiment is OVCAR-5 ovarian. To be noted: 10 µM unless noted.
A further experiment relates to OVCAR-4 ovarian. To be noted: 10 µM unless noted.
The subject of a further experiment is OVCAR-3 ovarian. To be noted: 10 µM unless noted.
For another experiment, the system named is HS 578T breast. To be noted: 10 µM unless noted.
For another experiment, the system named is NCI/ADR-RES ovarian. The settings on record: 10 µM unless noted.
In another experiment the test system is SK-OV-3 ovarian. To be noted: 10 µM unless noted.
The subject of the next experiment is IGROV1 ovarian. To be noted: 10 µM unless noted.

The panel holds about 83,000 compounds, 20% with a hit somewhere; the sample as a whole holds those more often.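 Single-concentration screen, 48 h exposure, 96-well plates. Endpoint: percent growth. Below 10 = active.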 A number with no mark means an inactive call. The source made the active and inactive calls.

In the case of `O=C1COc2ccccc2C(=O)N1CCCCNc1ccccc1`, the growth was 104% in the experiment on SK-MEL-2 melanoma; 106% with EKVX NSCLC; 58.4% in the experiment on SN12C renal; 12.2% with UO-31 renal; 110% in the experiment on ACHN renal; 107% in the experiment on CAKI-1 renal. Besides, the growth was 97.8% in the experiment with A498 renal; 1.06% (active) in the experiment with CCRF-CEM leukemia; 34.1% with MOLT-4 leukemia; 84.8% with SR leukemia; 28.3% in the experiment on RPMI-8226 leukemia; 93.9% with OVCAR-8 ovarian. Also, the growth in the experiment on OVCAR-5 ovarian is 107%; in the experiment with OVCAR-4 ovarian, 112%; in the experiment on OVCAR-3 ovarian it was 105%; in the experiment with HS 578T breast, 108%; with NCI/ADR-RES ovarian it was 94.6%.
Regarding `COc1ccc(OCC(O)CN2CCN(c3ccc(Cl)cc3)CC2)cc1` (stereo not given), the growth in the experiment with SK-MEL-2 melanoma was 135%; in the experiment with EKVX NSCLC, 97.4%; in the experiment on SN12C renal, 105%; in the experiment with UO-31 renal it was 76%; with ACHN renal, 101%; with CAKI-1 renal it was 79.9%. Also, the growth was 82.8% with A498 renal; 113% in the experiment on CCRF-CEM leukemia; 107% with MOLT-4 leukemia; 112% in the experiment with SR leukemia; 98.9% with RPMI-8226 leukemia; 61.6% in the experiment on OVCAR-8 ovarian. Moreover, the growth with OVCAR-4 ovarian was 79.8%; in the experiment on SK-OV-3 ovarian, 90.7%; with OVCAR-3 ovarian, 105%; in the experiment with HS 578T breast, 123%.
As to `CSc1ccc(C(=O)C[n+]2cccc(C)c2)cc1`, the growth in the experiment on SK-MEL-2 melanoma was 110%; in the experiment on EKVX NSCLC, 100%; with SN12C renal, 99.9%; in the experiment with UO-31 renal, 97.4%; in the experiment with ACHN renal, 112%; in the experiment on CAKI-1 renal, 102%. For the same molecule, the growth in the experiment on A498 renal was 86.7%; in the experiment with MOLT-4 leukemia it was 97%; with SR leukemia, 106%; with RPMI-8226 leukemia, 98.2%; in the experiment with OVCAR-8 ovarian, 106%; with OVCAR-5 ovarian, 104%. Besides, the growth with OVCAR-4 ovarian was 113%; in the experiment with SK-OV-3 ovarian it was 102%; in the experiment on IGROV1 ovarian, 106%; in the experiment with HS 578T breast, 98.4%; with NCI/ADR-RES ovarian, 104%.
In the case of `O=C(NCCNc1nccc(-c2c(-c3cccc(O)c3)nc3sccn23)n1)Nc1cc(C(F)(F)F)cc(C(F)(F)F)c1`, the growth in the experiment on SK-MEL-2 melanoma is 110%; with EKVX NSCLC it was 52.2%; in the experiment on SN12C renal it was 82.8%; in the experiment with UO-31 renal, 73.1%; in the experiment on ACHN renal it was 65.9%; with CAKI-1 renal it was 72.3%. In addition, the growth in the experiment with A498 renal was 86%; with MOLT-4 leukemia, 60.2%; with SR leukemia it was 65.3%; in the experiment with RPMI-8226 leukemia, 45.7%; in the experiment on OVCAR-8 ovarian, 52.8%; with OVCAR-5 ovarian it was 96.5%. Besides, the growth in the experiment with OVCAR-4 ovarian was 121%; in the experiment on SK-OV-3 ovarian it was 89.3%; in the experiment with IGROV1 ovarian, 65.2%; in the experiment with OVCAR-3 ovarian, 82.2%.
In the case of `Nc1nccc2c1ccn2-c1ccc(NC(=O)c2ccc(N3CCOCC3)c(C(F)(F)F)c2)cc1`, the growth is 35.3% in the experiment on SK-MEL-2 melanoma; 36.7% with EKVX NSCLC; 48.8% in the experiment with SN12C renal; -41.2% (active) in the experiment with UO-31 renal; 24.3% with ACHN renal; -25.3% (active) in the experiment on CAKI-1 renal. Also, the growth is -9.64% (active) with A498 renal; 18.5% in the experiment with CCRF-CEM leukemia; -3.7% (active) with MOLT-4 leukemia; -29.9% (active) in the experiment with RPMI-8226 leukemia; 28% in the experiment on OVCAR-8 ovarian; 14.2% in the experiment on OVCAR-5 ovarian. Further, the growth in the experiment on OVCAR-4 ovarian is 77.4%; in the experiment on SK-OV-3 ovarian it was 48.4%; in the experiment with IGROV1 ovarian it was 35.8%; in the experiment on OVCAR-3 ovarian, 46%; with NCI/ADR-RES ovarian, 49.3%.
Consider `O=C(Nc1ccc(-n2cc(-c3ccncc3)c(-c3ccc(O)c(Cl)c3)n2)cc1)c1ccc(Cl)c(C(F)(F)F)c1`, for which the growth was -0.332% (active) in the experiment on SK-MEL-2 melanoma; 31.8% in the experiment on EKVX NSCLC; 45.2% in the experiment with SN12C renal; 18.4% in the experiment on UO-31 renal; 17.4% with ACHN renal; 20.5% with CAKI-1 renal. Moreover, the growth with A498 renal was 77.7%; in the experiment on MOLT-4 leukemia, 16.8%; with RPMI-8226 leukemia, -26.9% (active); in the experiment with OVCAR-8 ovarian it was 17.8%; with OVCAR-5 ovarian it was 61.6%; in the experiment with OVCAR-4 ovarian it was 62.6%. The growth with SK-OV-3 ovarian is 56%; in the experiment with IGROV1 ovarian, 52.9%; in the experiment with OVCAR-3 ovarian, 4.18% (active); with NCI/ADR-RES ovarian, 18.5%.
As to `O=C(Nc1cccc(-n2ccc3c(NC(=O)c4ccccc4)ncnc32)c1)Nc1ccc(Cl)c(C(F)(F)F)c1`, the growth in the experiment with SK-MEL-2 melanoma is -8.08% (active); in the experiment on EKVX NSCLC, 32.1%; in the experiment with SN12C renal, 40.9%; in the experiment with UO-31 renal it was 43.5%; in the experiment on ACHN renal, 25.5%; in the experiment on CAKI-1 renal, 18.1%. Further, the growth was 42.9% with A498 renal; 15.8% in the experiment on MOLT-4 leukemia; 17.7% in the experiment on SR leukemia; 16.2% with RPMI-8226 leukemia; 25.9% in the experiment with OVCAR-8 ovarian; 48.1% in the experiment with OVCAR-5 ovarian. Further, the growth in the experiment on OVCAR-4 ovarian is 64.4%; in the experiment with SK-OV-3 ovarian, 52.2%; in the experiment with IGROV1 ovarian it was 32.5%; in the experiment with OVCAR-3 ovarian it was 26.1%; in the experiment with NCI/ADR-RES ovarian, 34.8%.
In the case of `CC[C@H]1[C@@H]2C=C[C@@H]3[C@H]4C/C=C\C(=O)NCCC[C@@H]5NC(=O)/C(=C(O)/C=C/[C@@H]4C[C@@H]3[C@H]2C[C@H]1C)C5=O`, the growth was 46% in the experiment with SK-MEL-2 melanoma; 15.3% in the experiment on EKVX NSCLC; -66.1% (active) in the experiment on SN12C renal; -78.2% (active) in the experiment with UO-31 renal; -84.1% (active) in the experiment with ACHN renal; -41.3% (active) in the experiment with CAKI-1 renal. For the same molecule, the growth in the experiment on A498 renal is -18.4% (active); in the experiment on CCRF-CEM leukemia it was -17% (active); in the experiment on RPMI-8226 leukemia it was 6.24% (active); with OVCAR-8 ovarian, -54.8% (active); in the experiment on OVCAR-5 ovarian, 41.6%; with OVCAR-4 ovarian, -31.5% (active). The growth in the experiment with SK-OV-3 ovarian is 1.98% (active); in the experiment on IGROV1 ovarian, -66.5% (active); in the experiment with OVCAR-3 ovarian, -94.7% (active); in the experiment with HS 578T breast, -2.24% (active); in the experiment with NCI/ADR-RES ovarian, -57.2% (active).
In the case of `O=C(Nc1cccc(-n2ccc3c(NC(=O)c4ccccc4)nccc32)c1)c1cc(N2CCOCC2)cc(C(F)(F)F)c1`, the growth in the experiment on SK-MEL-2 melanoma was -4.8% (active); in the experiment with EKVX NSCLC it was 36.8%; in the experiment on SN12C renal, 18.8%; with UO-31 renal, 9.78% (active); with ACHN renal, 6% (active); in the experiment on CAKI-1 renal, 23.5%. For the same molecule, the growth with A498 renal was 6.2% (active); in the experiment on MOLT-4 leukemia, 0.605% (active); in the experiment with SR leukemia, -14.2% (active); in the experiment with RPMI-8226 leukemia it was -42.4% (active); in the experiment on OVCAR-8 ovarian, 2.86% (active); with OVCAR-5 ovarian, 19.3%. In addition, the growth with OVCAR-4 ovarian is 83.1%; in the experiment on SK-OV-3 ovarian, 5% (active); with IGROV1 ovarian, 4.25% (active); in the experiment on OVCAR-3 ovarian, -34.8% (active); with NCI/ADR-RES ovarian, 7.24% (active).

These data come from PubChem BioAssay (NCI).
